# High-throughput results as filed in PubChem.
# NS1 inh – qHTS Assay for Inhibitors of Influenza NS1 Protein Function | Potency, µM (highest dose often 46.1 µM), for the others: top-dose activity, positive = more growth | 0.4% of 270,000 active | AID 2326, 2010; further: potency means the concentration at half of the fitted maximal effect; actives are rising curves; nearly all actives have a fitted effect of over 50% in size
#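 A cell-based growth assay was used: compounds that relieve NS1-induced slow growth of budding yeast raise OD600. Assay medium was yeast nitrogen base with ammonium sulphate and -URA supplement, pH 6.0, with 2% galactose.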
# SARS PLpro yeast – qHTS of Yeast-based Assay for SARS-CoV PLP | S. cerevisiae expressing SARS-CoV PLpro, growth rescue | Potency, µM (highest dose often 32.9 µM), without a hit: top-dose activity, positive = growth rescue, hits mostly activators | 0.19% of 330,000 active; further: potency means the concentration at half of the fitted maximal effect; 0% is about no effect; nearly all actives have a fitted effect of over 55% in size
# Shiga toxin inh – A qHTS for Small Molecule Inhibitors of Shiga Toxin. 9.2% of 290,000 active. inhibition, % at 38.7 µM. Vero cells, Shiga toxin protein synthesis inhibition reporter; in the data active means inhibition mostly above about 28%, no sharp cut-off; inactive means mostly below about 43%; further: 0% is about no effect
# Pf growth 48h – Primary qHTS for delayed death inhibitors of the malarial parasite plastid, 48 hour incubation. Potency, µM (series often up to 28.7 µM), for the others: at the top dose activity change, negative = inhibition, actives largely listed as inhibitors. 5.9% of 310,000 active. P. falciparum luciferase growth in erythrocytes, 48 h; active means well fitted inhibition curve with a large enough effect; inconclusive means small, poorly fitted or top-dose-only effect, or another doubt; inactive means no such curve, though single readings can be large or run the other way; further: potency means the concentration at half of the fitted maximal effect; on the % scale 0 is the no-effect control and ±100 the full control effect
#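 Luciferase-expressing P. falciparum in infected erythrocytes (2% hematocrit, 0.1% parasitemia final) in RPMI 1640/0.5% Albumax were exposed to compound for 48 hours at 37 C, 5% CO2; growth read as luminescence.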
# Pf growth 96h – Primary qHTS for delayed death inhibitors of the malarial parasite plastid, 96 hour incubation. Potency, µM (series often up to 28.7 µM), inactives show at the top dose activity change, negative = inhibition, most hits filed as inhibitors. 6.9% of 320,000 active. P. falciparum luciferase reporter growth, 96 h; active means well fitted inhibition curve with a large enough effect; inconclusive means small, poorly fitted or top-dose-only effect, or another doubt; inactive means no such curve, though single readings can be large or run the other way; further: potency means the concentration at half of the fitted maximal effect; on the % scale 0 is the no-effect control and ±100 the full control effect
#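 Luminescence readout: decreased luciferase signal marks inhibited growth of reporter-expressing P. falciparum in infected red cells (2% hematocrit, 0.05% parasitemia final), exposed to compound two generations (96 h, 37 C, 5% CO2).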
# CHX counter – Cycloheximide Counterscreen for Small Molecule Inhibitors of Shiga Toxin. cell reporter, cycloheximide protein synthesis inhibition counterscreen. max response, %. 12% of 300,000 active. AID 2314, 2010; in the data active means max response mostly above about 13%, no sharp cut-off; inactive means mostly below about 14%; further: read at 38.3 µM for the half of the compounds with a filed dose; 0% is about no effect
# Active calls of the source: *; i = inactive; ? = inconclusive; . = not tested or not shown; + = active, no number; ! = not active in a repeat. Hits are enriched below; roughly 21% of the tested compounds scored in any of these assays. Unless noted, the call rests on the fitted dose curve.
SMILES,NS1 inh,SARS PLpro yeast,Shiga toxin inh,Pf growth 48h,Pf growth 96h,CHX counter
Cc1csc(CN(C)C(=O)c2cn(Cc3cccc4ccccc34)nn2)n1,-35%,-1%,36*,11%,43%,21
CCCN(CC(=O)Nc1ccccc1C)C(=O)c1ccc2c(c1)S(=O)(=O)N=C1CCCCCN12,.,1%,.,-8%,-9%,.
O=c1ncccn1[C@@H]1O[C@H](CO)[C@@H](O)[C@H]1O,.,.,-7,.,.,7
COc1ccc(C2c3[nH]c4ccccc4c3C[C@H]3C(=O)N(c4ccccc4C(=O)N4CCC[C@H]4C(=O)O)C(=O)N23)cc1 (stereo partly drawn),18%,4%,-4,9.3µM*,?,7
O=C(NC1CC1)c1ccc(CSCc2ccccc2Cl)o1,-21%,-4%,18,1.9µM*,24%,26*
CCCn1c(CN(C)Cc2ccccc2)nc2c1c(=O)n(C)c(=O)n2C,-3%,11%,-2,-15%,45%,-5
CCOc1ccc(NC(=O)COC(=O)CN2CCCCCC2=O)cc1,.,2%,.,.,.,.
CC(=O)Cc1nsc(Nc2cccc(C)c2)n1,.,-1%,92*,93%,i,28*
CC(C(=O)OCC(=O)c1ccc([N+](=O)[O-])cc1)N1C(=O)C2C3C=CC(C3)C2C1=O (stereo not drawn),10%,-4%,2,23%,2%,-6
Cc1nn(-c2ccccc2)c2[nH]c(=O)c(CNCCN3CCOCC3)cc12,-4%,7%,-14,-2%,-6%,-2
Cc1nn(CC(=O)NCCCN2CCCCC2)c(=O)c2cc(-c3ccccc3)nn12,1%,-1%,-7,17%,4.1µM*,-2
COc1ccc2c(Cl)c(C(=O)N/N=C/c3c(C)[nH]c4ccccc34)sc2c1,?,-24%,-1,8%,?,4
O=C1C=C(Nc2ccccc2)CC(c2ccccc2)C1 (stereo not drawn),.,0%,22,-14%,1.9µM*,3
COc1ccc2c(c1OC)C(=O)N1c3ccccc3N=C(c3ccc([N+](=O)[O-])cc3)CC21 (stereo not drawn),?,4%,8,2.6µM*,0%,4
O=C(Cn1nc(Cl)nc1Cl)c1ccccc1,4%,-2%,-2,-4%,-3%,-4
NCCSC1CC(=O)N(c2ccc(F)cc2)C1=O (stereo not drawn),19%,-8%,30,29%,9.3µM*,8.3*
CCCNC(=O)/C=C/c1ccc(S(=O)(=O)Nc2ccccc2OC)cc1,.,-5%,2,-24%,9.3µM*,4
CCCCNc1c(-c2ccc(-c3ccc(C(C)=O)cc3)c(OC)c2)nc2cnccn12,.,0%,.,9.3µM*,?,.
CC(C)OC(=O)c1cccc(NC(=O)c2ccccc2)c1,-12%,-25%,69*,211%,145%,26*
O=C1CSC(c2ccccn2)N1c1cccc(Cl)c1 (stereo not drawn),-7%,0%,32,-11%,?,-2
COC(=O)c1c(NC(=O)c2ccccc2C(=O)O)sc2c1CCC2,27%,7%,.,26%,-14%,-4
COc1ccc(CNC(=O)COC(=O)/C=C/c2cccc(Br)c2)cc1,.,1%,-8,-6%,10%,1
COCCCn1c(-c2ccccc2Cl)n[nH]c1=S,14%,1%,-9,-4%,1.9µM*,9
N#CCSc1ccc(-c2nc3ccccc3[nH]2)cn1,-6%,-3%,44*,66%,?,29*
Cc1nc(Nc2ncc(C(=O)Nc3c(C)cccc3Cl)s2)cc(N2CCN(CCO)CC2)n1,.,.,.,9.5µM*,7.6µM*,.
SMILES,NS1 inh,SARS PLpro yeast,Shiga toxin inh,Pf growth 48h,Pf growth 96h,CHX counter
COc1cc2c(cc1O)CC[C@@H]1[C@@H]2CC[C@]2(C)[C@@H](O)CC[C@@H]12,-9%,-7%,-14,.,.,-8
Cc1ccccc1NS(=O)(=O)c1ccc(OCC(=O)N2CCCCC2)cc1,7%,-1%,-6,-16%,.,-3
CC1CCCN(C(=O)c2nn(C)c3c2CSc2ccccc2-3)C1 (stereo not drawn),0%,-3%,31,5%,4%,18*
COc1ccc(-c2noc(CCCC(=O)Nc3ccc(C(N)=O)cc3)n2)cc1OC,4%,-1%,12,?,?,10
O=C(O)COc1ccc(/C=C/C(=O)c2ccc(C3CCCCC3)cc2)cc1,?,-5%,49,?,?,26*
Cc1cc(C(=O)O/N=C(\N)c2ccncc2)ccc1[N+](=O)[O-],3%,-1%,80*,105%,84%,41*
COc1ccc([N+](=O)[O-])cc1NC(=O)COC(=O)c1ccc(O)cc1,-1%,1%,-1,39%,0%,-2
CC(CCc1ccccc1)NC(=O)N1CCOCC1 (stereo not drawn),-5%,5%,-3,-6%,10µM*,-2
CCC(=O)Nc1ccccc1C(=O)OC(c1ccccc1)c1ccccc1,-4%,5%,3,?,?,1
COc1ccccc1-c1cn[nH]c1-c1ccc(OCc2ccccc2)cc1O,18%,-11%,-9,6.6µM*,3.7µM*,-3
Cc1ccc(CC(=O)N(C)CC(=O)Nc2ccc(N3CCOCC3)cc2)cc1C,.,-2%,.,?,8%,.
COc1ccc(-c2cc(=O)oc3cc(OCC(=O)N4C[C@H]5C[C@@H](C4)c4cccc(=O)n4C5)ccc23)cc1,7%,12%,-2,?,?,-2
CCC(C)n1c(SCC(=O)NC(=O)c2cccn2C)nc2ccccc2c1=O (stereo not drawn),.,4%,-6,?,?,13
Cc1cc2c(cc1C)C(c1ccccc1OC(C)C)CC(=O)N2 (stereo not drawn),-45%,-4%,-4,?,?,-1
CCN(CC)CCCNc1nc(-c2ccccc2)nc2ccccc12,2%,10%,-2,?,?,-3
COc1ccccc1CNC(=O)c1oc2ccccc2c1C,-17%,-5%,-31,?,?,-3
Cc1ccc(NC(=O)Nc2ccc3c(c2)OCO3)c(Br)c1,-1%,2%,192,39%,?,43*
COc1ccc(Cl)cc1NC(=O)c1cc(C)no1,-5%,-3%,-1,28%,29%,8
COc1cccc(CNC(=O)C(=O)NCC2CCCO2)c1 (stereo not drawn),3%,4%,19,29%,-29%,0
O=C(NCC1CCCO1)c1ccc2c(c1)N(Cc1ccccc1)CCS2 (stereo not drawn),-11%,0%,-4,?,?,-1
CCOc1ccc(C2/C(=C(/O)c3ccc4c(c3)CC(C)O4)C(=O)C(=O)N2CCCn2ccnc2)cc1OCC (stereo not drawn),-17%,?,-6,-6%,?,-6
COc1ccc(NC(=O)c2c(NC(=O)CNCc3ccco3)sc3c2CCC3)cc1,-16%,-2%,5,2.6µM*,?,8
O=C(CN1C(=O)/C(=C/c2ccccc2)Sc2ccccc21)NCCCN1CCOCC1,1%,2%,-5,-6%,49%,10
